Screening results deposited in PubChem by National Center for Advancing Translational Sciences (NCATS).
LASV entry inh: blocks Lassa virus binding to or entry into cells | Lassa virus pseudotype entry inhibition, cell reporter | Potency, µM (series often up to 37.9 µM), actives largely listed as inhibitors | actives 1.2% (n = 300,000) | AID 540256; calls by dose curve; tested in HEK293 cells; note: nearly all actives have a fitted effect of over 50% in size
Vaccinia Venus: inhibitors of vaccinia virus (Venus reporter); Vaccinia virus Venus reporter expression, fluorescence; Potency, µM (doses to about 36.5 µM), usual class: inhibitors; actives 0.46% (n = 330,000); AID 720580; calls by dose curve; tested in A549 cells; note: nearly all actives have a fitted effect of over 30% in size
VACV mCherry inh: inhibitors of vaccinia virus infection (mCherry reporter signal); Vaccinia virus mCherry reporter infection, fluorescence; Potency, µM (series often up to 36.5 µM), usual class: inhibitors; actives 0.63% (n = 310,000); AID 720579; calls by dose curve; tested in A549 cells; note: nearly all actives have a fitted effect of over 35% in size
Shiga inhibitor: inhibitors of Shiga toxin in Vero cells. actives 9.2% (n = 290,000). Vero cells, Shiga toxin protein synthesis inhibition reporter. inhibition, % at 38.7 µM; in the data active = inhibition mostly above about 28%, no sharp cut-off; inactive = mostly below about 43%
Cycloheximide cs: counter-screen hit for Shiga toxin inhibitors, cycloheximide; actives 12% (n = 300,000); cell reporter, cycloheximide protein synthesis inhibition counterscreen; max response, %; AID 2314; in the data active = max response mostly above about 13%, no sharp cut-off; inactive = mostly below about 14%; note: read at 38.3 µM for the half of the compounds with a filed dose
Marburg entry inh: inhibitors of Marburg virus binding or cell entry; Marburg virus pseudotyped entry inhibition, cell reporter; Potency, µM (series often up to 37.8 µM), hits mostly inhibitors; actives 1.8% (n = 300,000); AID 540276; calls by dose curve; tested in HEK293 cells
Hits are given with their value; – = inactive; ? = inconclusive; · = no result shown; [ ] = dose if it differs, or a comment. Shown is part of a subset that was picked to be rich in hits.

SMILES	LASV entry inh	Vaccinia Venus	VACV mCherry inh	Shiga inhibitor	Cycloheximide cs	Marburg entry inh
CCCn1c2ccccc2c2cnn(CC(=O)NCCc3ccc(OC)cc3OC)c(=O)c21	–	–[7.34 µM]	–[7.34 µM]	·	·	·
CC(C)CNC(=O)C(=O)N/N=C/c1cccs1	?	·	·	–	28	–
COC(=O)C(O)(c1ccc(NC(=S)NC(=O)c2ccc(Cl)cc2Cl)c(C)c1)C(F)(F)F (centres undefined)	5.8µM	?	?	–	–	?
CCCCN1C(=O)CN(C2CCCCCC2)C(=O)C1c1ccc(OCCC)c(OC)c1 (centres undefined)	–	–	–	·	·	·
CC/C(=N\NC(=O)c1ccc(N2CCCC2=O)cc1)c1ccccc1	·	–	–	–	–	–
Cc1ccn2c(Nc3ccc(F)cc3)c(-c3ccccn3)nc2c1	–	?	?	·	·	–
Cc1ccc(C)c(N2CCN(C(=O)c3ccc(Cn4c(=S)[nH]c5ccc(N6CCOCC6)cc5c4=O)cc3)CC2)c1	–	–	–	–	–	–
O=C(C1COc2ccccc2O1)N(Cc1cccnc1)c1nc2ccc(Cl)cc2s1 (centres undefined)	–	–	–	·	·	·
CC(C)CCOc1ccccc1Cn1c(=O)sc2ccccc21	–	–	–	·	·	–
O=C(N/N=C/c1ccc(Cl)cc1)C(=O)N1CCCCCC1	?	–	–	–	–	–
CCOc1ccc(Nc2sc(C(=O)c3cccc(OC)c3)c(N)c2S(=O)(=O)c2ccccc2)cc1	?	–	–	·	·	·
CS(=O)(=O)N1CCc2cc(-c3csc(NC(=O)Cc4cccs4)n3)ccc21	13µM	?	?	–	–	?
COc1cc(OC)c(OC)cc1CN1CCN(Cc2cccn2C)CC1	–	–	–	–	–	21µM
CCOc1cc(C(=O)NC2=NCCS2)cc(OCC)c1OCC	·	·	·	–	–	·
COc1ccc(N2CCN(c3ccc(N)cc3C#N)CC2)cc1	–	–	·	–	–	–
N#C/C(=C\c1ccc(N2CCOCC2)cc1)c1ccccc1	?	?	?	19	51	?
CCCc1ccc2oc(C(=O)NCc3nnc(C)o3)c(C)c2c1	?	–	–	97	45	–
COc1ccc(Oc2ncnc3sccc23)cc1	?	–	–	65.7	41.8	–
CN(Cc1cnn(C)c1)C(=O)c1cc(COc2c(F)cccc2F)on1	–	–	–	–	19	–
O=C1C(=O)N(CCCN2CCOCC2)C(c2cccs2)/C1=C(/O)c1ccc2c(c1)OCO2 (centres undefined)	·	·	·	–	29	·
C/C(=N\Nc1nc2c(s1)CCCC2)c1ccc(Cl)cc1	–	–	?	116	83	?
Cc1ccc(C(CC(=O)Nc2cc(C)cc(C)c2)N2Cc3ccccc3C2=O)cc1 (centres undefined)	?	–	–	·	·	·
CN(C)C1NC(=O)c2cc(-c3ccccc3)sc2N1 (centres undefined)	–	–	·	–	16.7	?
CCn1c(/C=C/c2ccc(O)cc2)nc2ccccc2c1=O	?	–	–	–	–	?
O=CNc1cc(-c2cccc(F)c2)cn2c(-c3ccc(F)cc3)cnc12	·	–	?	·	·	·
SMILES	LASV entry inh	Vaccinia Venus	VACV mCherry inh	Shiga inhibitor	Cycloheximide cs	Marburg entry inh
CC(C)C[C@@H](CN1CCCC1CN1C(=S)NC[C@@H]1Cc1ccc(O)cc1)N1C[C@H](Cc2ccc(O)cc2)N(CC2CCCCCC2)C1=S (some centres undefined)	·	11µM	6.3µM	·	·	·
O=C1NCCCN1Cc1ccc(Cl)cc1	–	–	–	–	–	?
Cc1ccc(/C=C(\C#N)c2nc3ccccc3c(=O)[nH]2)cc1	–	–	–	·	·	·
CC(C)(C)c1ccc(-c2nnc(-c3ccccc3NC(=O)c3ccc(F)cc3F)o2)cc1	–	–	–	·	·	–
Cc1ccc(Nc2nnc(SCC(=O)Nc3cccnc3Cl)s2)cc1C	?	–	–	52	27	?
CC1CCCCN1Cc1c(O)ccc2c(=O)c(-c3ccccc3Cl)c(C(F)(F)F)oc12 (centres undefined)	–	–	–	·	·	?
Cc1csc(NC(=O)c2ccc3nc[nH]c3c2)n1	?	–	–	–	52	?
O=C(Nc1ccncc1)c1cccc(F)c1	–	–	–	–	–	–
Cc1nc(-c2ccc(F)cc2)c(CC(=O)Nc2ccc(C)c(S(=O)(=O)N3CCOCC3)c2)s1	?	–	–	–	–	5µM
Cc1cc(C(=O)N/N=C/c2c(C)nn(-c3ccccc3)c2C)n[nH]1	–	–	–	55.4	17.6	–
COc1ccc(Cl)c(-c2cc(C(=O)Nc3ccccc3)[nH]n2)c1	·	–	–	·	·	·
O=c1[nH]c(C2CCN(S(=O)(=O)c3ccc4c(c3)OCCO4)CC2)nc2c1nnn2Cc1ccc(F)cc1	?	–	?	–	–	–
O=C(CSc1ccccc1)N1CCN(c2ccccn2)CC1	–	–	–	–	15	–
COc1ccc(/C=C/C(=O)Nc2ccc3nc(N4CCC(C)CC4)cc(C)c3c2)cc1OC	?	–[7.34 µM]	–[7.34 µM]	·	·	10µM
